The list is not random: actives were taken first. Their share in the collection is about 3.5%.
FBW7 activator: FBW7 E3 ligase activators, primary screen, biochemical, AlphaScreen, human; F-box/WD repeat-containing protein 7 (Homo sapiens), Q969H0; AlphaScreen FBW7–phospho-cyclin E peptide binding, activator screen; normalized activity (activation), % at 26.1 µM; hit rate 0.13% among 650,000; AID 1259310, 2017; in the data active = normalized activity above about 1.9%;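 also: purified mutant Fbw7 with reduced substrate affinity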
MITF primary: MITF inhibitors, primary screen, biochemical, AlphaScreen, human | Microphthalmia-associated transcription factor (Homo sapiens), O75030 | AlphaScreen MITF homodimerization, bead proximity signal | inhibition, % at 2.6 µM | hit rate 0.91% among 650,000 | AID 1259374, 2018; in the data active = inhibition above about 50%;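 also: 0% = vehicle wells with protein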
Target sequence (O75030 whole entry, looked up): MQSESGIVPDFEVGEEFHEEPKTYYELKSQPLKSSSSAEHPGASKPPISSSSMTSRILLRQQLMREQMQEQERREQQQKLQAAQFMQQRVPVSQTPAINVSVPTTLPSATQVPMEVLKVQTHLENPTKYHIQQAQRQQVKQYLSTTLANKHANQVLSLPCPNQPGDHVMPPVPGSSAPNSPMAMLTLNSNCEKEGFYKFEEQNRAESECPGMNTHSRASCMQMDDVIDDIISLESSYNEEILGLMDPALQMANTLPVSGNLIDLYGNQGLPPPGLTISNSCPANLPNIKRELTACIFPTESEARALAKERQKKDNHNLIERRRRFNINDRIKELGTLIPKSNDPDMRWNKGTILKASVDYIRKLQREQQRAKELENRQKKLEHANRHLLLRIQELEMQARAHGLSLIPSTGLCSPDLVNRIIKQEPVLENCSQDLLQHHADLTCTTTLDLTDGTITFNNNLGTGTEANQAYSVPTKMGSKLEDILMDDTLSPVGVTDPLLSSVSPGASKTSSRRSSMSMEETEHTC
TEAD-YAP inh: TEAD-YAP interaction inhibition, primary screen, TEAD-YAP interaction inhibitor project, luminescence, HEK-TIYL cells | TEAD-Gal4/YAP UAS-luciferase luminescence | inhibition, % at 9.12 µM | hit rate 1.4% among 640,000; in the data active = inhibition above about 32%;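 also: 0% = median of test compound wells and 100% = reference inhibitor wells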
GPR151 ag: activators of human GPR151, primary screen, cell-based, PathHunter beta-arrestin, luminescence; G-protein coupled receptor 151 (Homo sapiens), Q8TDV0; activation, % at 11.2 µM; AID 1508602, 2020; hit rate 1% among 650,000; PathHunter beta-arrestin GPR151 cells; in the data active = activation above about 4.9%;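 also: 0% = median of compound wells and 100% = cells with positive control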
Starred values were filed as active, the others as inactive.

SMILES | FBW7 activator | MITF primary | TEAD-YAP inh | GPR151 ag
Oc1ccc(-c2cnn3ccc(NCc4cccnc4)nc23)cc1 | -0.1 | -4.6 | 34.7* | 0.4
COc1ccccc1C(=O)Nc1ccc2nc(SCC(=O)NCc3ccccc3)sc2c1 | 0.0 | 1.4 | 52.4* | 0.9
O=C(O)CCC(=O)n1c(/C=C/c2ccccc2)nc2ccccc21 | 0.1 | -18.3 | 82.8* | -9.0
CCC[C@@H]1NC(=O)[C@@H]2C[C@H](NCc3ccc(F)c(F)c3)CN2C1=O | -0.1 | 3.3 | 9.2 | 0.1
COC(=O)c1ccc(N2C(=O)CC(SCC(=O)Nc3cccc(F)c3)C2=O)cc1 (stereo unspecified) | 0.3 | 12.4 | -7.1 | -2.4
O=C(C1CCN(S(=O)(=O)N2CCCC2)CC1)N1CCOCC1 | -0.2 | -6.2 | -8.5 | -0.5
COc1ccc(OCC(=O)Nc2ccc(-c3cc4ccccc4oc3=O)c(C)c2)cc1 | 0.4 | 3.7 | 14.8 | -0.8
COc1cc(C(C)=O)ccc1OCC(O)CN1CCCC(C(F)(F)F)C1 (stereo unspecified) | -0.2 | 21.0 | -6.4 | 2.6
O=C(CCl)N1CCN(c2ccc([N+](=O)[O-])cc2)CC1 | 0.3 | 7.4 | 33.9* | 0.0
Cc1c(Br)c(O)c(Br)c2sc(=O)oc12 | -0.5 | 78.8* | 4.2 | 0.1
CC(=O)Nc1ccc(NC(=O)C(Sc2ccccc2)c2ccccc2)cc1 (stereo unspecified) | 0.1 | -18.0 | -5.1 | -0.4
O=C(CNc1cccc2ccccc12)N/N=C/c1ccccc1O | 0.0 | 9.6 | 12.3 | 0.6
COc1cc(-c2nnc3n(Cc4ccccc4)c(=O)c4ccccc4n23)ccc1O | 0.2 | -4.5 | 2.0 | 2.1
Cn1c(=O)c(=O)n(C)c2cc(S(=O)(=O)Nc3ccc(Br)cc3)ccc21 | -0.4 | 12.6 | 3.8 | 0.9
CNC(=O)c1ncccc1Nc1cc(Nc2ccc3c(c2)NC(=O)C3)ncc1C(F)(F)F | 0.1 | 8.0 | -8.4 | -0.7
COc1ccc(Cl)cc1NC(=S)N(CCCN1CCCCCC1)Cc1ccco1 | -0.3 | -8.7 | 5.1 | -1.4
NC(=O)Cn1cnc2c(oc3ccccc32)c1=O | 0.2 | 17.2 | -2.3 | 0.8
COc1ccc(C(=O)N2CC(C)CC(C)C2)cc1[N+](=O)[O-] (stereo unspecified) | 0.1 | 17.0 | -9.6 | -1.2
CN1CCN(C(=O)c2ccc(-c3nc(NC4CC4)c4ncn(-c5ccsc5)c4n3)cc2)CC1 | 0.1 | 1.9 | 49.3* | 0.2
Cc1cc(N2CCCC2)nc(Nc2ccc(NS(=O)(=O)c3cccc(F)c3)cc2)n1 | 0.0 | -3.0 | 54.5* | -0.5
CC(=O)NCC(=O)N1CCC(Oc2ccc(C(=O)NCCc3ccccc3)cc2)CC1 | 0.2 | 6.7 | 33.0* | -0.9
COc1ccccc1C(=O)Nc1cccc(N2CCC(NCCc3ccco3)CC2)c1 | -0.3 | 3.0 | 44.4* | 0.4
Cc1ccc(/C=C/C(=O)n2nc(C)cc2C)cc1 | 0.3 | -0.4 | -17.4 | 1.7
CCOC(=O)Cn1cc(/C=C2/C(=O)NC(=S)N(Cc3ccco3)C2=O)c2ccccc21 | -1.3 | 63.5* | 2.0 | -0.5
CN(c1ccccc1)S(=O)(=O)c1nnc(NC(=O)c2ccc(F)cc2)s1 | 0.1 | -8.3 | 0.4 | 1.7
SMILES | FBW7 activator | MITF primary | TEAD-YAP inh | GPR151 ag
CCOC(=O)c1cccc(NC(=O)CCN2C(=O)c3ccccc3C2=O)c1 | 0.0 | 5.5 | 0.0 | -0.4
COc1ccc(C(=O)N2CCN(Cc3ccc(OC)c(Br)c3)CC2)cc1 | 0.6 | 43.0 | 4.2 | -1.6
CC(=O)N1C(=O)/C(=C2\SC(=O)NC2=O)c2ccccc21 | -0.1 | 2.4 | -10.9 | 1.4
O=C(/C=C/c1ccc(F)cc1)Nc1ccc([N+](=O)[O-])cc1Br | -0.2 | -7.7 | -4.4 | 1.1
O=C1N/C(=C/c2ccc(O)c([N+](=O)[O-])c2)C(=O)N1Cc1ccc(Br)cc1 | -0.3 | -3.7 | 17.3 | -0.6
COc1ccc(/C=C2/NC(=O)N(c3cccc(Cl)c3)C2=O)cc1 | 0.0 | -5.0 | -12.4 | -0.5
CC(=O)N(Cc1ccc(F)cc1)C1=C(NCc2ccccc2)C(=O)c2ccccc2C1=O | -0.2 | 3.8 | 59.0* | -2.9
COc1ccc(S(=O)(=O)Nc2cc3c(C(C)=O)c(C)oc3c3ccccc23)cc1 | -0.4 | -3.1 | 68.7* | 3.1
Cc1ccc(S(=O)(=O)N2C(=O)CCC2c2nc(-c3ccccn3)no2)cc1 (stereo unspecified) | -0.4 | 4.7 | 38.9* | -0.2
O=C(Nc1ccc(F)cc1)c1ccc(Cl)cc1Cl | 0.5 | 12.3 | -21.6 | -3.2
CC(=O)Nc1ccc(Nc2nc(Nc3ccccc3)nc3c2ncn3-c2ccsc2)cc1 | 0.2 | 10.6 | 35.9* | 0.1
N#C/C(=C\Nc1ccccc1)c1nc(-c2cccc([N+](=O)[O-])c2)cs1 | -0.1 | 0.9 | 2.4 | 0.4
CC(=O)Nc1ccc(Nc2nc(-c3cccc(N)c3)nc3c2ncn3-c2ccsc2)cc1 | 0.0 | -1.7 | 42.8* | 3.0
Cc1nc2sccn2c1CN1CCCC(N(C)CCc2ccccc2)C1 (stereo unspecified) | -0.1 | -0.6 | 43.4* | 0.5
COc1ccc(S(=O)(=O)N2CCN(c3ccccc3OC)CC2)cc1Cl | -0.3 | -10.4 | 1.0 | 0.6
COCCn1c(C)cc(C2=NNC(=Nc3cccc(C)c3)SC2)c1C | 0.2 | 12.7 | 25.0 | 1.4
COc1ccccc1OCC(=O)Nc1nccs1 | -0.2 | 3.6 | 15.1 | -8.1
Cc1ccc2cc(N)ccc2n1 | 0.0 | 5.5 | -4.6 | -0.1
Cc1cc2nc(-c3ccc(N)cc3O)oc2cc1C | 0.0 | 6.6 | 30.6 | -0.3
CCOC(=O)C1C(c2ccc(OC)cc2)NC(=S)NC1(O)C(F)(F)F (stereo unspecified) | 0.0 | -15.1 | 1.1 | -0.4
Cn1c(/C=C/c2ccccc2)nc2ccccc21 | 0.0 | -2.3 | 93.2* | -11.4
CCOC(=O)c1sc(NC(=O)c2ccco2)c(SC#N)c1C | -0.1 | 5.4 | 34.4* | -1.1
N#Cc1ccc(S(=O)(=O)Nc2ccccc2C(N)=O)cc1 | 0.1 | 5.3 | 3.9 | -0.8
c1coc(-c2nnc(SCc3nc4ccccc4[nH]3)o2)c1 | -0.1 | 0.5 | 43.5* | -1.6
COc1cc(NC(=O)C2CCCN2S(=O)(=O)c2cccc3cccnc23)cc(OC)c1 (stereo unspecified) | 0.1 | 13.5 | -22.1 | -1.1
O=C(NCCOc1ccccc1F)c1ccc2ccccc2n1 | 0.3 | -5.0 | 58.2* | -3.3
COc1cccc(CN2CCN(c3ncccn3)CC2)c1 | 0.0 | 29.9 | -5.6 | 0.0
COc1ccc(C(CC(=O)O)NC(=O)c2ccc(OC)c(OC)c2)cc1 (stereo unspecified) | 0.6 | 5.9 | 4.7 | -0.8
Oc1c(C(c2ccc(C(F)(F)F)cc2)N2CCCCC2)ccc2cccnc12 (stereo unspecified) | -0.1 | 9.0 | 83.0* | -1.5
C=CCN=c1scc(-c2ccco2)n1/N=C/c1cccs1 | -0.5 | 22.1 | 34.2* | 1.0

Compound activity deposited in PubChem by The Scripps Research Institute Molecular Screening Center.
